In the library only some 11% were active in any assay of this set; here they are far more common.
HCV inhibitor – qHTS Assay for Inhibitors of Hepatitis C Virus (HCV) | hit rate 3.4% among 340,000 | Potency, µM (highest dose often 41.8 µM), for inactives: top-dose activity change, negative = inhibition, hits mostly inhibitors | AID 651820, 2012 | Huh7.5.1 HCVcc-Cre infection, luciferase reporter, 44 h
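Infectious HCV cell culture screen: compound-treated cells (1,000/well, pre-plated 4 h) are infected with HCVcc-Cre at roughly 0.5 moi and grown 44 h. Infection is quantified by luciferase signal after 15 min substrate incubation at room temperature.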
AMA1 RON2 block – qHTS for Inhibitors of AMA1-RON; Towards Development of Antimalarial Drug Lead: Primary Screen; Plasmodium falciparum AMA1 (3D7) - RON2 peptide interaction; AlphaScreen AMA1-biotinylated RON2 peptide binding; Potency, µM (series often up to 58.2 µM), inactives show at the highest dose activity change, negative = inhibition, actives largely listed as inhibitors; hit rate 0.2% among 360,000;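 further: 0% = vehicle wells and -100% = peptide control; nearly all actives have a fitted effect of over 45% in size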
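AMA1 (3D7) with his tag at 25 nM final met compounds first, then biotinylated RON2 peptide at 25 nM; detection used donor plus acceptor beads, 10 µg/mL apiece, read by AlphaScreen after 30 min at room temperature.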
Pf growth 96h – Primary qHTS for delayed death inhibitors of the malarial parasite plastid, 96 hour incubation. P. falciparum luciferase reporter growth, 96 h. hit rate 6.9% among 320,000. Potency, µM (series often up to 28.7 µM), without a hit: top-dose activity change, negative = inhibition, usual class: inhibitors
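Cell-based qHTS: luciferase-tagged P. falciparum in erythrocytes (2% hematocrit, 0.05% parasitemia final) incubated with compounds for 96 hours, 37 C, 5% CO2; luciferase detection reagent then added and luminescence measured.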
Pf growth 48h – Primary qHTS for delayed death inhibitors of the malarial parasite plastid, 48 hour incubation. P. falciparum luciferase growth in erythrocytes, 48 h. Potency, µM (titrated, usually from 28.7 µM), inactives show at the highest dose activity change, negative = inhibition, usual class: inhibitors. hit rate 5.9% among 310,000. AID 504832, 2011
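Luciferase-expressing parasites in RBCs, 2% Hct / 0.1% parasitemia final; RPMI 1640 + 0.5% Albumax; 37 C, 5% CO2, one generation; luminescence read-out, lower signal = inhibition.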
* = called active by the depositor; [ ] = another dose, or the depositor's remark. The call rests on the fitted dose curve; in most records, active means well fitted curve in the direction sought with a large enough effect; inconclusive means small, poorly fitted or top-dose-only effect, or another doubt; inactive means no such curve, though single readings can be large; an effect the other way counts as inactive or inconclusive. Unless noted, on the % scale 0 is the no-effect control and ±100 the full control effect; potency means the concentration at half of the fitted maximal effect.

How did COc1ccc(S(=O)(=O)N2CCCC(C(=O)N3CCOCC3)C2)cc1OC (stereo unspecified) do in these assays?
HCV inhibitor: 4%; AMA1 RON2 block: 18%; Pf growth 96h: 2%; Pf growth 48h: 20%

What do the screens show for `Cc1ccc(-c2nnn(CC(=O)N(CC3CCCO3)C(C(=O)NC(C)(C)C)c3ccc(F)cc3)n2)o1` (stereo unspecified)?
HCV inhibitor: 0%; AMA1 RON2 block: 0%; Pf growth 96h: 12µM*; Pf growth 48h: 10µM*

Results for Cc1cc(NS(C)(=O)=O)c(=O)n(Cc2cccc(F)c2)c1 ?
HCV inhibitor: 15%; AMA1 RON2 block: -2%; Pf growth 96h: 2.6µM*; Pf growth 48h: 17%

What do the screens show for `Cc1cc(S(=O)(=O)Nc2ccc(C(=O)NCc3cccnc3)cc2)ccc1F`?
HCV inhibitor: 13%; AMA1 RON2 block: 12%; Pf growth 96h: -21%; Pf growth 48h: 14%

What do the screens show for `C[C@@H]1CN([C@@H](C)CO)C(=O)c2ccccc2-c2ccccc2CO[C@@H]1CN(C)S(=O)(=O)c1ccc(C(F)(F)F)cc1`?
AMA1 RON2 block: -2%

How did CC(C)(C)C(=O)NC1CCN(S(C)(=O)=O)CC1 do in these assays?
HCV inhibitor: 2%; AMA1 RON2 block: -4%; Pf growth 96h: 12µM*; Pf growth 48h: -17%

How did COc1ccc(CNCc2ccncc2)cc1OC do in these assays?
HCV inhibitor: 9%; AMA1 RON2 block: 9%; Pf growth 96h: 10µM*; Pf growth 48h: inconclusive

Results for c1ccc(-c2ccccc2OCCCCn2ccnc2)cc1 ?
HCV inhibitor: -11%; AMA1 RON2 block: inconclusive; Pf growth 96h: inconclusive; Pf growth 48h: 12µM*

Results for CC1(Cc2cccc(F)c2)C(=O)Nc2ccc(-c3cccnc3)cc21 (stereo unspecified) ?
AMA1 RON2 block: -19%

What do the screens show for `O=C(C1CCN(S(=O)(=O)c2cccc3cccnc23)CC1)N1CCN(c2ccc(Cl)cc2)CC1`?
HCV inhibitor: 11µM*; AMA1 RON2 block: -5%; Pf growth 96h: -25%

Results for COC(=O)c1ccc(NC(=O)c2ccc3c(c2)NC(=O)C2CCCN32)cc1 (stereo unspecified) ?
HCV inhibitor: -3%; Pf growth 96h: 7.4µM*; Pf growth 48h: 8.3µM*

How did CCOC(=O)N=S(N)(=O)c1ccc(Cl)cc1 (stereo unspecified) do in these assays?
HCV inhibitor: -2%; AMA1 RON2 block: -11%; Pf growth 96h: inconclusive; Pf growth 48h: 1%

What do the screens show for `CCOC(=O)c1cnc(SC)nc1Oc1cccc(NS(=O)(=O)c2ccc(F)cc2)c1`?
HCV inhibitor: inconclusive; AMA1 RON2 block: 2%; Pf growth 96h: inconclusive; Pf growth 48h: -73%

How did CCOC(=O)Cc1nnc(NC(=O)CCc2ccccc2)s1 do in these assays?
HCV inhibitor: 12%; AMA1 RON2 block: -4%; Pf growth 96h: 38%; Pf growth 48h: 4%

What do the screens show for `O=C(Nc1cccc2ccccc12)N1CC=C(c2ccccc2)CC1`?
HCV inhibitor: 2%; AMA1 RON2 block: -2%; Pf growth 96h: 0.1µM*

How did CCOc1ccc(C(=O)NCCN2CCCCC2)c(OCC)c1 do in these assays?
HCV inhibitor: -20%; AMA1 RON2 block: -8%; Pf growth 96h: 89%; Pf growth 48h: inconclusive

Results for CCCOc1ccc(/C=N/NC(=S)Nc2ccccc2[N+](=O)[O-])c(O)c1 ?
HCV inhibitor: inconclusive; AMA1 RON2 block: 45%; Pf growth 96h: inconclusive; Pf growth 48h: 2.6µM*

How did CCC(=O)N(CCc1ccccc1)Cc1cc2cc(OC)ccc2[nH]c1=O do in these assays?
HCV inhibitor: -4%; AMA1 RON2 block: -9%; Pf growth 96h: -8%; Pf growth 48h: 2.1µM*

What do the screens show for `Cc1occc1C(=O)NNC(=O)CN1C(=O)NC2(CCCCC2)C1=O`?
HCV inhibitor: 18%; AMA1 RON2 block: -3%; Pf growth 96h: 38%; Pf growth 48h: 36%

What do the screens show for `O=C(O)c1cccc(N/N=C/c2cn(-c3ccccc3)nc2-c2cccs2)c1`?
HCV inhibitor: -3%; AMA1 RON2 block: 15%; Pf growth 96h: 66%; Pf growth 48h: 204%

Assay outcomes: PubChem, National Center for Advancing Translational Sciences (NCATS)
